Laboratory results: the supplement of paper PMC5662767
Counter-ions that a name gives are not always drawn.

Test system: Drosophila S2 cl14 SmoIP sensor cells
Assay: normalized SmoIP GFP fluorescence (untreated unstimulated = 0%, untreated Hh-stimulated = 100%); higher = more Smo activation sensor fluorescence
Details: compound concentration: 2 uM, 24 h
[1] = stimulation: Hh conditioned medium (+Hh)
[2] = stimulation: mock conditioned medium (-Hh)
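Also: flow cytometry read-out as median GFP intensity of gated cells, compounds added 30 min before Hh-conditioned or mock medium, mock-treated cells serving as unstimulated baseline.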

SMILES	normalized SmoIP GFP fluorescence [1] [%]	normalized SmoIP GFP fluorescence [2] [%]
COC(=O)N[C@@H](C)CNc1nccc(-c2cn(C(C)C)nc2-c2cc(Cl)cc(NS(C)(=O)=O)c2F)n1	170	48.8
O=C1CCC(N2C(=O)c3ccccc3C2=O)C(=O)N1 (centres undefined) [Thalidomide]	101	4.26
Cc1cc(Nc2ccc(NC(=O)c3ccc(Nc4ccnc5ccccc45)cc3)cc2)nc(N)n1	108	-3.5
CNC(=O)c1cc(Oc2ccc(NC(=O)Nc3ccc(Cl)c(C(F)(F)F)c3)c(F)c2)ccn1	100	27.4
COc1cc2c(cc1Cc1cccc(Cl)c1F)c(=O)c(C(=O)O)cn2[C@H](CO)C(C)C [Elvitegravir]	143	-9.22
Cn1cnc2c(F)c(Nc3ccc(Br)cc3F)c(C(=O)NOCCO)cc21	138	23
CC(C)C[C@H](NC(=O)[C@H](CCc1ccccc1)NC(=O)CN1CCOCC1)C(=O)N[C@@H](Cc1ccccc1)C(=O)N[C@@H](CC(C)C)C(=O)[C@@]1(C)CO1 [carfilzomib-pr-171]	80.7	5.7
O=C1C[C@@H](c2ccc(O)cc2)Oc2cc(O)cc(O)c21 [Naringenin]	106	-6.61
COc1cc2nccc(Oc3ccc(NC(=O)Nc4cc(C)on4)c(Cl)c3)c2cc1OC	111	1.89
Cc1cc(O)c2c(c1)C(=O)c1cccc(O)c1C2=O [Chrysophanic-acid-Chrysophanol]	133	-7.42
CCN(CC)CCCCNc1ncc2cc(-c3cc(OC)cc(OC)c3)c(NC(=O)NC(C)(C)C)nc2n1	123	8.79
CC(C)(C)Cn1c(N)nc2ccc(-c3[nH]c(C(C)(C)C)nc3-c3ccc(F)cc3)nc21	101	1.35
O=C(O)c1ccc(N2C(=O)/C(=C\c3ccc(-c4ccc([N+](=O)[O-])cc4)o3)C=C2c2ccccc2)cc1 [4e1rcat]	105	-0.265
C[C@@H](NCCc1ccc(O)cc1)[C@@H](O)c1ccc(O)cc1 [Ritodrine-hydrochloride-Yutopar]	144	-5.98
CCOc1ccc(Cc2cc([C@@H]3O[C@H](CO)[C@@H](O)[C@H](O)[C@H]3O)ccc2Cl)cc1 [Dapagliflozin]	75.9	1.57
Cc1ccc(-c2c(-c3nn(C)c4ncnc(N5CC[C@H](N6CCCCC6)C5)c34)cnn2C)cc1	114	-2.71
CNC(=O)c1cc(COc2nnc(Nc3ccc(Cl)cc3)c3ccoc23)ccn1 [Telatinib-BAY-57-9352]	104	-14.3
O=C(/C=C/c1ccc(O)c(O)c1)OCCc1ccccc1 [caffeic-acid-phenethyl-ester]	114	71.8
CCNC(=O)c1[nH]nc(-c2cc(Cl)c(O)cc2O)c1-c1ccc(OC)cc1	188	23.1
COc1cc(NC(=O)c2ccccn2)ccc1Cl	105	-1.74
Cc1cc2c(F)c(Oc3ncnn4cc(OC[C@@H](C)O)c(C)c34)ccc2[nH]1 [Brivanib]	97.5	0.489
CC[C@H](CO)Nc1nc(NCc2ccccc2)c2ncn(C(C)C)c2n1 [Roscovitine]	121	5.12
O=c1ncn2nc(Sc3ccc(F)cc3F)ccc2c1-c1c(Cl)cccc1Cl	79.3	-2.64
CC(C)C[C@H](NC(=O)CNC(=O)c1cc(Cl)ccc1Cl)B1OC(=O)C(CC(=O)O)(CC(=O)O)O1	157	31

SMILES	normalized SmoIP GFP fluorescence [1] [%]	normalized SmoIP GFP fluorescence [2] [%]
COc1ccc(CC(C)NCC(O)c2ccc(O)c(NC=O)c2)cc1 (centres undefined) [formoterol-hemifumarate]	129	-8.77
Nc1nc(N)nc(-c2cc(Cl)ccc2Cl)n1 [Irsogladine-maleate]	140	-3.9
Cc1cc(N2CCOCC2)ccc1Nc1nc(NC2CCCCC2)c2[nH]cnc2n1	93.8	-2.64
Cc1cncc(CN2CCC(=C3c4ccc(Cl)cc4CCc4cccnc43)CC2)c1 [rupatadine-fumarate]	112	3.77
O=C(CCCCCCC(=O)Nc1ccccc1)NO [Vorinostat-(SAHA)]	89.9	37.6
C=CCc1cccc(/C=N/NC(=O)CN2CCN(Cc3ccccc3)CC2)c1O	154	-5.53
Clc1ccc2nsnc2c1NC1=NCCN1 [Tizanidine-hydrochloride]	105	-5.76
CC(C)n1c(/C=C/[C@@H](O)C[C@@H](O)CC(=O)O)c(-c2ccc(F)cc2)c2ccccc21 [Fluvastatin-Sodium(Lescol]	78.2	-7.6
Cn1cc(-c2ccc3ncc(Cc4ccc5ncccc5c4)n3n2)cn1	123	-6.97
CNCCc1ccccn1 [betahistine-dihydrochloride]	98.3	-3.05
Oc1ccc(/C=C/c2cc(O)cc(O)c2)cc1 [Resveratrol]	104	-4.25
CN1CCC(=C2c3ccccc3CCc3cccnc32)CC1 [azatadine-dimaleate]	114	4.79
Cn1cc(-c2cnn3c(N)c(Br)c([C@@H]4CCCNC4)nc23)cn1	185	5.65
CCOC(=O)[C@H](CCc1ccccc1)N[C@@H](C)C(=O)N1Cc2ccccc2C[C@H]1C(=O)O [quinapril-hydrochloride-accupril]	125	2.95
CC(C)CN(C[C@@H](O)[C@H](Cc1ccccc1)NC(=O)O[C@H]1CO[C@H]2OCC[C@H]21)S(=O)(=O)c1ccc(N)cc1 [Darunavir-Ethanolate(Prezista)]	101	-5.54
CS(=O)(=O)c1ccc(-c2cnc(N)c(C(=O)Nc3ccccc3)n2)cc1	232	74.4
CC(C)(C)c1ccc(C(=O)CCCN2CCC(OC(c3ccccc3)c3ccccc3)CC2)cc1 [ebastine]	135	18.3
O=C(O)Cn1nnc(-c2cc(N3CCC(Oc4cc(F)ccc4Br)CC3)no2)n1	80.4	13.3
c1ccc(-c2nn3c(c2-c2ccnc4cc(OCCN5CCOCC5)ccc24)CCC3)nc1	137	30.2
CCCCc1oc2ccccc2c1C(=O)c1cc(I)c(OCCN(CC)CC)c(I)c1 [amiodarone-hcl]	112	1.69
CCc1c(O)cc(O)c(C(=O)c2ccc(OCCN3CCOCC3)c(OC)c2)c1CC(=O)N(CCOC)CCOC	121	-12.4
CCC(=O)N1CCN(c2ccc(-n3c(=O)ccc4cnc5ccc(-c6cnc7ccccc7c6)cc5c43)cc2C(F)(F)F)CC1 [torin-1]	46.9	-12.5
CC(C)(C)NS(=O)(=O)c1cncc(-c2cc(F)c3nc(N)nn3c2)c1	104	-4.47
